Spn DPM-DC inh – S. pneumoniae DPM-DC inhibitors, primary screen, biochemical, PK/LDH-coupled NADH fluorescence; diphosphomevalonate decarboxylase (Streptococcus pneumoniae D39); purified DPM-DC; calls only at 10 µM; 65,000 compounds, 0.49% hits; AID 556, 2006;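 active = the 320 compounds with the highest percent inhibition in the single-dose primary screen, excluding strongly autofluorescent ones, cut at about 32% in these data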;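 also: kinetic rate of NADH fluorescence loss reporting ADP formed by the decarboxylase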
A340 absorber – compound light absorbance at 340 nm, profiling panel, artefact control, biochemical, MLSMR library, data from PS, PMK, MK assays | compound absorbance at 340 nm, fold over control | fold change at 10 µM | 65,000 tested, under 10 active | AID 708, 2007;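 active = at 10 µM dose, initial 340 nm absorbance at least 2 fold that of control wells; inactive = change under 2 fold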;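 also: initial absorbance extrapolated from kinetic A340 decline of NADH oxidation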
Autofluor 339 – intrinsic fluorescence of library compounds, ex339/em460 – biochemical, MLSMR library, data from DPM-DC assay, artefact control, profiling panel | fluorescence fold increase at 10 µM | 65,000 compounds, 5.5% hits | compound autofluorescence, ex339/em460 nm, NADH buffer; stronger effect = higher value; 1 = no-compound wells, NADH background;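 active = at 10 µM, mean starting fluorescence two-fold or more over control wells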;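 also: signal is the first read of a kinetic run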
PMK inhibit – S. pneumoniae PMK inhibitors, primary screen, biochemical, mevalonate pathway, pilot trial included; purified PMK, PK/LDH-coupled NADH absorbance 340 nm; inhibition, % at 10 µM; phosphomevalonate kinase (Streptococcus pneumoniae D39); 65,000 compounds, 0.49% hits;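 active = top-ranked compounds by inhibition in the single 10 µM screen, taking a fixed number of the strongest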
NADH coupling – inhibitors of PK/LDH coupling enzymes, profiling panel, artefact control, biochemical, MLSMR library. coupled PK/LDH NADH assays, four targets. 65,000 compounds, 0.02% hits. AID 774, 2007. IC50, µM (doses to about 10 µM);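 active = single-dose screening hits from any of four coupled enzyme assays that gave an IC50 when retested across doses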;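 also: the DPM-DC format reads NADH fluorescence rather than 340 nm absorbance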
MK inhibit – S. pneumoniae MK inhibitors, primary screen, biochemical, PK/LDH-coupled NADH absorbance; mevalonate kinase [Streptococcus pneumoniae D39]; 65,000 compounds, 0.48% hits; inhibition, % at 10 µM; purified MK, PK/LDH-coupled NADH absorbance 340 nm;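 active = ranked among the strongest by inhibition in the single 10 µM screen, a fixed top-ranked set picked for dose follow-up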
Hits are given with their value. Shown are actives, neighbours in structure and some others; about 6.8% of the full set was active somewhere.

`CC(C)CCn1nnnc1C(c1ccc(F)cc1)N1CCN(C(=O)c2ccco2)CC1` (centres undefined) gave Spn DPM-DC inh inactive, A340 absorber inactive, Autofluor 339 inactive, PMK inhibit 26, NADH coupling inactive and MK inhibit inactive.
For Cc1sc2ncnc(Sc3nnnn3-c3ccccc3)c2c1C the results were Spn DPM-DC inh inactive, A340 absorber inactive, Autofluor 339 3.37, PMK inhibit inactive, NADH coupling inactive and MK inhibit inactive.
Screening S=c1[nH]nc(CSc2nc3ccccc3s2)o1 returned Spn DPM-DC inh inactive, A340 absorber inactive, Autofluor 339 inactive, PMK inhibit inactive, NADH coupling inactive and MK inhibit inactive.
CCOC(=O)N1CCC(NC(=O)CCc2c(C)nc3c(c(C)nn3C(C)(C)C)c2C)CC1 was read as Spn DPM-DC inh inactive, A340 absorber inactive, Autofluor 339 inactive, PMK inhibit inactive, NADH coupling inactive and MK inhibit inactive.
For OCCNc1ncnc2c1c(-c1ccccc1)c(-c1ccccc1)n2Cc1ccco1 the results were Spn DPM-DC inh active, A340 absorber inactive, Autofluor 339 inactive, PMK inhibit inactive, NADH coupling inactive and MK inhibit inactive.
`Cc1c(NC(=O)c2ccc3c(c2)OCO3)cccc1-c1nc2ccccc2o1` gave Spn DPM-DC inh inactive, A340 absorber inactive, Autofluor 339 inactive, PMK inhibit inactive, NADH coupling inactive and MK inhibit inactive.
For O=S(=O)(Cc1ccc(Cl)cc1)N1CCCC1 the results were Spn DPM-DC inh inactive, A340 absorber inactive, Autofluor 339 inactive, PMK inhibit inactive, NADH coupling inactive and MK inhibit inactive.
`CCCCc1cc(=O)oc2cc(C)c(CN3CCCC3)c(O)c12` gave Spn DPM-DC inh inactive, A340 absorber inactive, Autofluor 339 inactive, PMK inhibit inactive, NADH coupling inactive and MK inhibit inactive.
CN(C)c1ccc(-c2nc3ccccc3n2C)cc1 was read as A340 absorber inactive, Autofluor 339 3.6, PMK inhibit 25, NADH coupling inactive and MK inhibit inactive.
`Cc1cc(C)c(S(=O)(=O)NCc2cn3c(C)csc3n2)cc1C` gave Spn DPM-DC inh active, A340 absorber inactive, Autofluor 339 inactive, PMK inhibit inactive, NADH coupling inactive and MK inhibit inactive.
For O=C(CCCCCn1c(=O)[nH]c2ccsc2c1=O)N1CCN(C2CCCCC2)CC1 the results were Spn DPM-DC inh inactive, A340 absorber inactive, Autofluor 339 inactive, PMK inhibit inactive, NADH coupling inactive and MK inhibit inactive.
Screening COc1ccc(CNc2oc(C)nc2C#N)cc1 returned Spn DPM-DC inh inactive, A340 absorber inactive, Autofluor 339 inactive, PMK inhibit inactive, NADH coupling inactive and MK inhibit inactive.
`CCOC(=O)N1CCC(N2C(=O)c3ccccc3C2Nc2cc(C(=O)OC)cc(C(=O)OC)c2)CC1` (centres undefined) gave A340 absorber inactive, Autofluor 339 2.1, PMK inhibit inactive, NADH coupling inactive and MK inhibit inactive.
`CSc1nnc2c3cc(C)ccc3n(Cc3ccccc3)c2n1` gave Spn DPM-DC inh inactive, A340 absorber inactive, Autofluor 339 inactive, PMK inhibit inactive, NADH coupling inactive and MK inhibit inactive.
`NC(=O)c1ccccc1NS(=O)(=O)Cc1ccc(Cl)cc1` gave A340 absorber inactive, Autofluor 339 3.9, PMK inhibit inactive, NADH coupling inactive and MK inhibit inactive.
Screening COc1cc2c(cc1OC)-c1cc(NC3CCCCC3)nc(=O)n1CC2 returned Spn DPM-DC inh inactive, A340 absorber inactive, Autofluor 339 inactive, PMK inhibit inactive, NADH coupling inactive and MK inhibit inactive.
For O=C(c1cc2nc(-c3ccccc3)cc(-c3ccccc3)n2n1)N1CCN(C(=O)c2ccco2)CC1 the results were A340 absorber inactive, Autofluor 339 3.7, PMK inhibit inactive, NADH coupling inactive and MK inhibit inactive.
For Cn1c2ccccc2c2c(C(=O)N3CCN(c4ccccn4)CC3)cn(C3CCCC3)c(=O)c21 the results were Spn DPM-DC inh inactive, A340 absorber inactive, Autofluor 339 inactive, PMK inhibit inactive, NADH coupling inactive and MK inhibit inactive.
Screening Cc1cc(C(=O)CSc2nnnn2-c2ccc(Cl)cc2)c(C)n1CC1CCCO1 (centres undefined) returned Spn DPM-DC inh active, A340 absorber inactive, Autofluor 339 inactive, PMK inhibit inactive, NADH coupling inactive and MK inhibit inactive.
`CCCN(CCC)CCCNC(=O)c1cc2cc3ccc(OC)cc3nc2o1` gave A340 absorber inactive, Autofluor 339 5.1, PMK inhibit inactive, NADH coupling inactive and MK inhibit inactive.
For COc1cccc(N2CCN(c3ncnc4c3[nH]c3ccccc34)CC2C)c1 (centres undefined) the results were Spn DPM-DC inh inactive, A340 absorber inactive, Autofluor 339 inactive, PMK inhibit inactive, NADH coupling inactive and MK inhibit inactive.
O=C(NC1CCCCC1)NC1(C(=O)NCCCN2CCOCC2)CCCCC1 was read as Spn DPM-DC inh inactive, A340 absorber inactive, Autofluor 339 inactive, PMK inhibit inactive, NADH coupling inactive and MK inhibit inactive.
Cc1ccc(-c2cc3nc(C)cc(NCc4ccco4)n3n2)cc1 was read as Spn DPM-DC inh inactive, A340 absorber inactive, Autofluor 339 3.3, PMK inhibit inactive, NADH coupling inactive and MK inhibit inactive.
For Cc1cc(NC(=O)C2CCN(S(=O)(=O)c3cnc[nH]3)CC2)ccc1Br the results were Spn DPM-DC inh inactive, A340 absorber inactive, Autofluor 339 inactive, PMK inhibit inactive, NADH coupling inactive and MK inhibit inactive.
`COc1cc2cc(CN(CCCO)S(=O)(=O)c3ccccc3Cl)c(=O)[nH]c2cc1OC` gave A340 absorber inactive, Autofluor 339 3.46, PMK inhibit 25.0, NADH coupling inactive and MK inhibit inactive.
For CSc1nnc(-c2cc3ccccc3cc2O)n1C the results were A340 absorber inactive, Autofluor 339 2.3, PMK inhibit inactive, NADH coupling inactive and MK inhibit inactive.
For CCOC(=O)C(CC)Sc1nc(-c2ccc(OC)cc2)nc2c1c(=O)n(C)c(=O)n2C (centres undefined) the results were A340 absorber inactive, Autofluor 339 4.98, PMK inhibit inactive, NADH coupling inactive and MK inhibit inactive.

Screens (PubChem BioAssay)
